High-throughput results from PubChem.
Only some compounds are listed: those with a hit (about 4.6% of all), similar ones and a draw of the others.
SKKanGAS inh = SKKanGAS growth inhibition | S. pyogenes SKKanGAS, kanamycin growth, BacTiter-Glo, 6 h | inhibition, % at 7.5 µM | 300,000 tested, 1.3% active;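 active means mean replicate score, as percent of positive control median, at least 50; inconclusive means mean below 50 but one replicate at or above 50; inactive means mean and every replicate below 50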;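 further: strain carries kanamycin resistance gene driven by streptokinase promoter and grows in 40 µg/ml kanamycin; loss of luminescence reflects streptokinase promoter inhibition or plain growth inhibition; 0% = median of DMSO wells and 100% = positive control at its reference dose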
PfHsp90 yeast 2 = growth inhibition of yeast expressing Plasmodium Hsp90 | 310,000 tested, 0.32% active | AID 504621 | S. cerevisiae expressing PfHsp90, BacTiter-Glo ATP, 48 h; yeast lacking PDR1 and PDR3 efflux regulators | inhibition, % at 9.4 µM;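 active means every replicate shows inhibition above about 80%, whatever the replicate mean, limit read from the data; inconclusive means mean inhibition reaches the set limit but some replicate falls short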;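 further: 0% = DMSO neutral controls and 100% = 20 µM radicicol positive controls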
NLRP3 yeast inh = NALP3 inhibition in yeast | Yeast reconstituted NLRP3/ASC/caspase-1, beta-gal luminescence, 24 h | 330,000 tested, 0.39% active | inhibition, % at 10 µM;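 active means inhibition of 50% or more; inactive means inhibition below 50%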;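 further: plate controls were induced DMSO wells for no effect and uninduced yeast grown without galactose for full effect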
TIM10 inh = growth inhibitors of TIM10 yeast strain; AID 463195; inhibition, % at 10 µM; 330,000 tested, 1.4% active; S. cerevisiae TIM10 strain growth, BacTiter-Glo luminescence, 24 h;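 active means inhibition of 40% or more at the single tested concentration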;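 further: wild-type TIM10 isogenic control strain grown at permissive 25 °C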
tim23-1 inh = growth inhibitors of tim23-1 mutant yeast; 330,000 tested, 1.3% active; inhibition, % at 20 µM; S. cerevisiae tim23-1 growth, BacTiter-Glo luminescence, 24 h;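 active means growth inhibition of the mutant yeast at or above 50%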;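 further: temperature-sensitive mutant grown at 25 °C; plate controls were DMSO-treated mutant yeast for no effect and medium wells lacking yeast for full effect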
tim10-1 inh = inhibits growth of tim10-1 mutant yeast; 330,000 tested, 2.2% active; S. cerevisiae tim10-1 ts strain growth, BacTiter-Glo, 24 h; inhibition, % at 20 µM;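 active means inhibition of at least 40%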;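 further: mutant grown at 25 °C; 0% = DMSO wells with yeast and 100% = wells holding no yeast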
NALP3 confirm = NALP3 inhibition confirmation in yeast; 1,300 tested, 81% active; yeast expressing human NALP3, luminescence; inhibition, % at 10 µM; shares compounds with NLRP3 yeast inh; in the data active means inhibition above about 48%
Casp1-ASC yeast = caspase-1-ASC yeast counter-screen hit | shares compounds with NLRP3 yeast inh | yeast expressing Caspase-1-ASC, luminescence counter screen | inhibition, % at 10 µM | 1,000 tested, 66% active | AID 488784
NALP3 retest = yeast NALP3 inhibition, confirmed on retest; inhibition, % at 10 µM; yeast expressing human NALP3, luminescence read-out; 1,000 tested, 53% active; shares compounds with NLRP3 yeast inh; AID 488794
Active calls of the source: *; ? = inconclusive; . = no result given. Unless noted, no stated cut-off is given here; in the data, active means inhibition above about 50%; inactive means the rest.

SMILES	SKKanGAS inh	PfHsp90 yeast 2	NLRP3 yeast inh	TIM10 inh	tim23-1 inh	tim10-1 inh	NALP3 confirm	Casp1-ASC yeast	NALP3 retest
CC(=O)Oc1ccc(C(=O)O)c(OC(C)=O)c1	-3	-23	13	-4	-12	-5	.	.	.
Cc1nn(C)c(C(=O)NN)c1Cl	-12	22	6	6	10	8	.	.	.
Cc1ccc(N2CCN(C(=S)c3ccc(N(C)C)cc3)CC2)cc1	-6	-4	3	27	31	23	.	.	.
Nc1c(N(Cc2ccco2)C(=O)COc2ccccc2)c(=O)[nH]c(=O)n1Cc1ccccc1	.	8	1	9	12	3	.	.	.
CN1CCN(c2oc(COc3ccc(-c4ccccc4)cc3)nc2C#N)CC1	-7	0	60*	13	22	-1	50*	76*	65*
COc1ccc(C(=O)NNC(=S)NC(=O)c2cccs2)cc1	89*	23	56*	3	28	4	71*	27	44
O=c1[nH]c(-c2ccccc2)c(-c2ccccc2)o1	7	-15	-55	23	9	8	.	.	.
COc1ccc2oc(C(=O)OCC(=O)N(C)c3c(N)n(Cc4ccccc4)c(=O)[nH]c3=O)c(C)c2c1	0	-13	10	11	7	6	.	.	.
CC(C)[C@H]1COC(NC2=N[C@@H](C(C)C)CO2)=N1	-3	-14	6	-32	-63	-31	.	.	.
O=C(CN1C(=O)S/C(=C\C=C\c2ccccc2)C1=O)Nc1cccc(O)c1	8	-25	22	23	31	23	.	.	.
COc1ccccc1NC(=O)c1csc2c1CCCC2	-1	.	34	12	39	14	.	.	.
CCOc1ccc(C(=O)c2cc([N+](=O)[O-])ccc2Cl)cc1	4	22	67*	-17	30	2	67*	72*	69*
Cn1nc(-c2ccccc2)c(C(=O)Nc2ccc(Cl)cc2)c1Cl	-4	-41	81*	-30	8	-12	86*	55*	31
O=C(CSc1nc(COc2ccccc2)nc2ccccc12)NC1CCCC1	0	18	71*	-8	17	12	40	67*	56*
Cc1ccc2c(c1)C(CCN)C(=O)N2Cc1ccccc1 (configuration not stated)	1	23	51*	-2	19	11	68*	52*	51*
COc1ccc(C(=O)CCNc2ccc(F)cc2)cc1	-9	5	57*	-30	-4	-29	31	.	.
COc1cccc(CC2(CO)CCCN(Cc3cc4ccccc4[nH]3)C2)c1 (configuration not stated)	2	-16	3	-5	4	8	.	.	.
CCOC(=O)c1ccc(CNC(=O)C2CCC(=O)N(CCc3ccccc3)C2)o1 (configuration not stated)	0	-9	9	-3	3	-12	.	.	.
O=C(C1CCN(S(=O)(=O)c2ccc(Br)s2)CC1)N1CCc2ccccc21	23	-20	55*	-2	42	31	64*	61*	43
Cc1c(Cl)cccc1NC(=S)N1CCOCC1	5	-10	11	-1	7	-4	.	.	.
COc1ccc(N=C2S/C(=C\c3ccc(N4CCOCC4)o3)C(=O)N2CCc2c[nH]c3ccccc23)cc1	59*	4	57*	12	26	2	54*	.	.
CN1CCN(c2ccccc2NC(=O)c2cc3c(s2)-c2ccccc2OC3)CC1	2	21	71*	39	13	27	76*	82*	76*
O=C(c1ccco1)N1CCN(C(=O)c2ccccc2NS(=O)(=O)c2ccc(F)cc2)CC1	0	3	-1	-20	13	3	.	.	.
CCCSc1ccc([C@H]2N[C@@](C)(C(=O)OC)[C@H]3C(=O)N(C)C(=O)[C@@H]23)cc1	-7	-8	51*	-5	4	1	48	16	16
Clc1ccccc1Cn1nnc2c(Nc3ccccc3)ncnc21	-7	-9	62*	10	30	10	74*	55*	57*
SMILES	SKKanGAS inh	PfHsp90 yeast 2	NLRP3 yeast inh	TIM10 inh	tim23-1 inh	tim10-1 inh	NALP3 confirm	Casp1-ASC yeast	NALP3 retest
O=C(COC(=O)C1=Cc2ccccc2OC1)NC1CCCC1	-9	4	-6	-6	5	-6	.	.	.
CN(C)c1ncnc2sc(-c3ccccc3)cc12	-1	4	65*	14	45	-18	75*	44	37
CCOc1ccc(CSCCNC(=S)Nc2ccc(OC)cc2)cc1	1	8	68*	5	19	15	64*	50	35
CN(CC(=O)Nc1ccc(C#N)cc1)Cc1ccc(Cl)cc1Cl	-14	9	65*	2	39	21	59*	59*	46
O=C(Nc1ccc(Cl)cc1)Nc1ccc(Cl)c(Cl)c1	.	.	72*	20	33	30	72*	24	42
COc1cccc(-c2c(-c3cc(OC)cc(OC)c3)n(C)c3ccc(-c4cnc(N5CCOCC5)nc4)cc23)c1	.	-13	1	-6	11	4	.	.	.
COc1ccc(NCCC(O)c2ccc(Cl)cc2)cc1 (configuration not stated)	-4	-13	59*	-15	-4	-16	67*	49	46
COc1ccccc1-c1ccc(SCc2ccc(F)cc2)nn1	6	1	35	-6	21	17	.	.	.
CC1(C)CC(=O)C(N=Nc2ccc(-c3ccccc3)cc2)=C(O)C1	17	7	18	-11	0	0	.	.	.
Cc1cc(C)cc(NC(=O)N2CCc3ccccc3C2)c1	-10	1	53*	9	34	26	64*	42	28
COc1cccc(-c2nnc3sc(C4CCCCC4)nn23)c1	8	-7	-15	1	40	25	.	.	.
Nc1c(-c2cccc(Cl)c2)cnn1-c1cccc(C(F)(F)F)c1	32	12	54*	17	31	17	73*	65*	50*
Cc1cc(C)c(S(=O)(=O)Oc2ccccc2[N+](=O)[O-])c(C)c1	.	-18	.	.	.	.	.	.	.
CCOC(=O)c1ccc(S(=O)(=O)N2CCN(c3ccccn3)CC2)cc1	3	-3	6	7	10	6	.	.	.
O=C(CNC(=O)c1cccs1)Nc1ccc2c(c1)OCCO2	3	.	11	7	-13	-23	.	.	.
O=C(Nc1ccc2c(c1)OCO2)Nc1ccccn1	-11	0	53*	10	11	15	61*	.	.
Cc1cccc(NC(=O)c2ccccc2O)c1C	-3	-35	57*	-9	7	-8	57*	52*	59*
CCOC(=O)N1CCN(c2ncnc3scc(-c4ccccc4)c23)CC1	4	19	8	9	28	32	.	.	.
